Data on 40 compounds can be found in PubChem BioAssay (Tox21).

The structures appear in SMILES notation. Values joined by “and” are separate entries in the source; they are usually repeats but may differ in a detail not shown here. Equal values may be shown once. Results filed as inconclusive are left out. Where a call stands in place of a potency, no number is given. Active and inactive are the calls of the source. Calls follow the shape of the dose curve; as a rule, active = well fitted activation curve with a large enough effect in the signal ratio in the repeat runs (not every such curve was filed as active); inconclusive = weak or mixed curves, or effect the other way; inactive = flat fitted curve, though single readings scatter; the % refers to the signal ratio.
Potency is read from the fitted curve at half-maximal effect.

The assay can be described thus: qHTS assay to identify small molecule agonists of the endoplasmic reticulum stress response signaling pathway (AID 1159516). The note with it: ESRE-bla HeLa, ER stress beta-lactamase reporter, 5 h; series mostly up to 61 µM. From the text: National Center for Advancing Translational Sciences [NCATS]
NIH Chemical Genomics Center [NCGC]
U.S. Environmental Protection Agency [EPA]
National Institutes of Environmental Health Sciences [NIEHS]
National Toxicology Program [NTP]
U.S. Food and Drug Administration [FDA]
Endoplasmic Reticulum (ER) plays an important role in cellular signaling, protein folding/maturation, stress response, lipid biosynthesis, calcium storage and release etc. Under stress conditions, proteins in ER misfold or unfold, and leading to the expression of ER stress responsive genes. ER stress has been associated with a variety of pathophysiological conditions such as cancer, inflammation, neurodegenerative diseases, diabetes, ischemic heart disease etc. To identify the compounds that induce ER stress response, an ER stress reporter cell line, CellSensor ESRE-bla HeLa (Life Technologies, Carlsbad, CA) containing a beta-lactamase reporter gene under control of the Endoplasmic reticulum Stress Response Element (ESRE) was used to screen Tox21 10K compound library.
Tox21 Assay Protocol Summary:
ESRE-bla HeLa cells were dispensed at 1,500 cells/6 uL of assay medium per well into black wall/clear-bottom 1536-well plates using a Multidrop Combi (ThermoFisher Scientific, Waltham, MA) dispenser. After the assay plates were incubated at 37 C and 5% CO2 for an overnight, 23 nL of compounds dissolved in DMSO, positive controls or DMSO only was transferred to the assay plate by a Pintool station (Kalypsys, San Diego, CA). The assay plates were incubated at 37 C and 5% CO2 for 5 hr. One uL of LiveBLAzer B/G FRET substrate (Life Technologies) was added using a Flying Reagent Dispenser (Aurora Discovery, San Diego, CA) and the plates were incubated at room temperature for 2 hr. Fluorescence intensity (405 nm excitation, 460 nm and 530 nm emissions) was measured using an Envision plate reader (PerkinElmer, Shelton, CT).
On the technique in general: qHTS replaces the single test concentration by a dilution series.
With `Cc1cc(CC(=O)O)n(C)c1C(=O)c1ccc(Cl)cc1`, the Potency entry was “inactive”. On to `CC(=O)OCc1ccc2c(c1)OCO2`, for which the Potency result was “inactive”. In the case of `Brc1ccc(Oc2ccc(Br)cc2)cc1` it was “inactive”; in that of `COc1c(Cl)ccc(Cl)c1C(=O)O`, “inactive”; in that of `CC(=O)OC(C)(C)C1CC=C(C)CC1` (stereo not given), “inactive”. For the compound `NC1CCCCC1N` (stereo not given), the Potency result was “inactive”. In the case of `COc1ccccc1[N+](=O)[O-]` it was “inactive”. Then `Cc1ncc(CO)c(CO)c1O`, with “inactive”; and `Nc1cccc(C(F)(F)F)c1`, with “inactive”. In the case of `CN1Cc2c(N)cccc2C(c2ccccc2)C1` (stereo not given) it was “inactive”; in that of `O=c1n(CCCN2CCN(c3cccc(Cl)c3)CC2)nc2ccccn12`, “inactive”; in that of `OCC(O)CS` (stereo not given), “inactive”. As for `C=C(CC(=O)O)C(=O)O`, the Potency result was “inactive”.

With `O=C(O)C1=NN(c2ccc(S(=O)(=O)O)cc2)C(=O)C1`, the Potency result is “inactive”. In the case of `CCCCC(=O)O` it was “inactive”; in that of `O=C(c1ccccc1)c1ccc(O)c(O)c1O`, “inactive”. Then `CC1(C)C(=O)N(Cl)C(=O)N1Cl`, with “inactive”. Then `NC(N)=S`, with “inactive”. `CCCCCCC(=O)O`: the Potency result is “inactive”. With `CC[N+](CC)(CC(=O)Nc1c(C)cccc1C)Cc1ccccc1`, the Potency entry is “inactive”.

Take `CCCCCCCCCCCC(=O)N(C)CC(=O)O`: the Potency result was “inactive”. In the case of `OCCOCCOCCOCCOCCO` it was “inactive”; in that of `CC(=O)c1nccs1`, “inactive”. As for `CCCCCCCCO`, the Potency result is “inactive”. Consider `COc1ccc(N)c(OC)c1`, for which the Potency entry was “inactive”. In the case of `C=CC(C)(C)C` it was “inactive”; in that of `COC(=O)/C=C\C(=O)OC`, “inactive”; in that of `Nc1nc(N)c2nc(-c3ccccc3)c(N)nc2n1`, 49 µM (active) and 21.3 µM (active). Then `COc1cc(NC(=O)CC(C)=O)c(OC)cc1Cl`, with “inactive”; and `CCCN(CCC)C(=O)SCC`, with “inactive”. In the case of `Cc1ccncc1` it was “inactive”. Regarding `CCCCCCCCCCCCCC(=O)O`, the Potency entry is “inactive”. Then `Cc1ccc(Cl)cc1`, with “inactive”; and `OC[C@H]1O[C@@H](Oc2ccc(O)cc2)[C@H](O)[C@@H](O)[C@@H]1O`, with “inactive”; and `CC(C)c1ccc(C(C)C)cc1`, with “inactive”. In the case of `COC(=O)OC` it was “inactive”; in that of `Cc1ccc(C)c(S(=O)(=O)O)c1`, “inactive”; in that of `COc1ccc([C@@H]2CC(=O)c3c(O)cc(O[C@@H]4O[C@H](CO[C@@H]5O[C@@H](C)[C@H](O)[C@@H](O)[C@H]5O)[C@@H](O)[C@H](O)[C@H]4O)cc3O2)cc1OC`, “inactive”.

Regarding `CCCCCCCCC(=O)O`, the Potency result was “inactive”.

In the case of `COC(=O)CCCCC(=O)OC`, the Potency result was “inactive”.
